Only a selection was taken, and hits are over-represented in it overall.
Pf Dd2 inh = blocks in vitro growth of P. falciparum Dd2; P. falciparum Dd2 growth, SYBR Green, 72 h; Potency, µM (doses to about 28.9 µM), most hits filed as inhibitors; hit rate 4.3% among 120,000; active means well fitted inhibition curve with a large enough effect; further: nearly all actives have a fitted effect of over 65% in size
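Infected erythrocytes (Dd2, 0.3% parasitemia, 2.5% hematocrit final) are added to compound in RPMI-1640/Albumax II medium, grown 72 h at 37C in low oxygen, then lysed with saponin/Triton-X containing SYBR Green and read by fluorescence.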
Numbers stand for hits; - = inactive; [ ] = dose if it differs, or a comment.

SMILES	Pf Dd2 inh
O=C(Cc1c[nH]c2ncc(-c3ccccc3)cc12)Nc1cccnc1	-
CS(=O)(=O)N1CCCN(Cc2cn[nH]c2-c2cccs2)CCNC(=O)CC1c1ccccc1 (stereo not drawn)	-
COc1ccc(-c2nn(-c3ccccc3)cc2CN2CCN3CCCC3C2)c(F)c1 (stereo not drawn)	7.1µM
Cc1cnc(CCNC(=O)C2(c3ccccc3)CC2)n1C1CCCCCC1	2.24µM
Cc1cccc(-c2ocnc2C(=O)N2CC[C@H](CO)[C@H](NC(=O)C3CC3)C2)c1	-
COCCn1c2c(c(=O)n1-c1ccccc1)CCN(C(=O)c1cccc(O)c1)C2	-
CC(C)CCN1CCCC2(C1)C(=NC1CCCC1)NC(=O)N2c1cc(F)cc(F)c1 (stereo not drawn)	10µM
CC1CCCN(c2c(S(=O)(=O)c3ccccc3)cnc3ccc(Cl)cc23)C1 (stereo not drawn)	-
CCCn1cc(CN2CCC(CO)(Cc3ccccc3Cl)CC2)c(C)n1	-
COC(=O)CCC(=O)N1CCCC(c2nc(SCCN3CCOCC3)ncc2C)C1 (stereo not drawn)	-
COc1ccc(C(=O)N2CCC(N3CC4CC(C3)[C@H]3CCCC(=O)N3C4)CC2)c(OC)c1 (stereo partly drawn)	-
CN(CC1CCOC1)C(=O)c1cccc(Cl)c1 (stereo not drawn)	-[5.79 µM]
Cc1cccc(CN2C[C@@H]3[C@H](C2)N(CC(C)C)C(=O)C(C)(C)[S+]3(=O)[O-])c1	-
COc1ccc(CCNC(=O)c2ccc3c(c2)N(Cc2cc(C)ccc2C)C(=O)c2ccccc2S3=O)cc1OC (stereo not drawn)	4.5µM
O=C(Cc1ccc(F)cc1)N1CCC[C@H]1c1nc(-c2ccc(F)cc2)no1	-
COCCN1C(=O)CCC2(C(=O)NCCc3c[nH]c4ccccc34)CCCC=C12 (stereo not drawn)	-
COC[C@@H]1CN(C(=O)c2ccoc2C)C[C@H]1c1nc(C)no1	-
Cc1cccn2c(Nc3ccc4c(c3)OCCO4)c(-c3ccc(Br)o3)nc12	8.91µM
COc1ccccc1N1CCN(C(=O)c2cc(S(=O)(=O)N3CCC(C)CC3)cn2C)CC1	8.91µM
O=C1NC2(CCN(Cc3ccc(F)cc3)C2)Oc2ccccc21 (stereo not drawn)	11.2µM
COc1cc(=O)n2c(c1C(=O)Nc1cc(C(F)(F)F)ccc1Cl)CCCC2	-
CCOC(=O)C1(Cc2ccccc2C)CCCN(Cc2cnc(C)s2)C1 (stereo not drawn)	11µM
CCOC(=O)c1c(NC(=O)CSc2cn(CCNC(=O)c3ccc(OCC)cc3)c3ccccc23)sc2c1CCC2	-
COc1ccc(C(=O)N2CCC(Cc3nc(-c4ccc(F)cc4)no3)CC2)cc1F	-
CCN1c2cc(C(=O)Nc3cc(C)ccc3OC)ccc2C(=O)N2CCCCCC21 (stereo not drawn)	6.31µM
SMILES	Pf Dd2 inh
O=C(O)[C@H](Cn1ccc(=O)[nH]c1=O)NC1CCCCC1	-
CCc1nc2ccc(C(=O)NCCc3ccc(OC)c(OC)c3)cc2nc1CC	-
COc1ccc(NC(=O)N[C@H]2CO[C@H]3[C@@H]2OC[C@@H]3n2cc(-c3ccccc3)nn2)cc1	-
O=C([C@H]1C[C@@H](O)[C@H](O)[C@@H]2N=C(Nc3cccc(C(F)(F)F)c3)S[C@@H]21)N1CCOCC1	-
CCn1cc(CN2C[C@@H](CO)[C@H](NC(=O)C3CC3)C2)cn1	-
CC(=O)N1CCC(N(Cc2ccco2)C(=O)Nc2ccc(C)c(Cl)c2)CC1	-
Cc1cnc(C(=O)NC2C[C@H]3CC[C@@H](C2)N3C(=O)C2CCCCC2)cn1 (stereo partly drawn)	-
COc1ccc(S(=O)(=O)N2[C@@H]3CC[C@H]2CC(NC(=O)c2ccc(F)cc2)C3)cc1OC (stereo partly drawn)	-
CN1C(=O)CS(=O)(=O)C12CCN(C(=O)c1ccnn1C)CC2	-
c1cncc(-c2ccnc(NCC(c3cccnc3)N3CCCCC3)n2)c1 (stereo not drawn)	-
CCCCn1c(NCc2cc(Cl)ccc2O)nc2ccccc21	3.16µM
COc1ccccc1C(=O)N1CCc2[nH]nc(C(=O)NCCCc3ccccc3)c2C1	-
Cc1ccc(-c2cc(C(=O)NCCN3CCN(C)CC3)n(C)c2)cc1	-
CN(c1ncccc1CNC(=O)CN1CCCC1=O)C1CCCCC1	-
Cc1n[nH]c(C)c1CNC(=O)C1CCCN(C2CCN(C(=O)C3CC3)CC2)C1 (stereo not drawn)	-
O=C(N[C@@H]1COCC[C@@H]1OCc1ccccn1)c1n[nH]c2c1CCC2	-
CN1C[C@H](NC(=O)NC2(c3ccccc3)CCOCC2)CCC[C@@H](C(=O)NCc2cc(F)cc(F)c2)CC1=O	-
COCc1cc(C[C@@H]2C[C@H](NC(=O)CC(C)(C)C)C2(C)C)no1	-
CCOc1ccc(NC(=O)c2c(NC(=O)c3cccs3)sc3c2CCC(C(C)(C)C)C3)cc1 (stereo not drawn)	-
COc1ccc(NC(=O)C2CCN(C(=O)c3ncn4c3COC(c3ccccc3)C4)CC2)cc1 (stereo not drawn)	-
COCCOc1cc(C)c2c(c1C)C[C@H](C(C)C(=O)N1CCOCC1)CC2 (stereo partly drawn)	-
CC(C)CC(=O)N1CCc2ccc(S(=O)(=O)N(C)Cc3nccs3)cc2C1	-
Cc1cc(C)cc(NC(=O)N2CCCC(c3noc(COc4ccccc4F)n3)C2)c1 (stereo not drawn)	-
COCCn1c(C)cnc1CC1CCCN(S(=O)(=O)c2cccc(F)c2)C1 (stereo not drawn)	8.91µM
COCCN1C(=O)CS(=O)(=O)C12CCN(C(=O)c1ccc(F)cc1)CC2	-
SMILES	Pf Dd2 inh
COc1ccc(C(=O)N2CCC3(CC2)NC(=O)N(c2cccc(F)c2)N3)cc1	11µM
COCc1noc([C@@H]2CC(F)(F)CN2C(=O)c2coc(C)n2)n1	-
O=C(c1ccccc1F)N1CCC2(CC1)C(=O)NN=C2c1ccncc1	-
N#Cc1cc2c(=O)n(CCc3n[nH]c4c3CCCC4)ccc2[nH]c1=O	-
Cc1ccccc1Nc1c(-c2c[nH]c3ccccc23)nc2cccc(C)n12	-
Cc1cc(-c2cnc3[nH]cc(CC(=O)NCc4cccnc4)c3c2)ccn1	-
Cc1cc(F)ccc1NC(=O)c1csc2c1CCC(C)C2 (stereo not drawn)	4.47µM
Cc1ccc(OC2(C(=O)N3CCCC3c3nccs3)CCNCC2)cc1 (stereo not drawn)	-
COc1ccc(C(=O)N2CCOCC3(CN(Cc4cc(F)cc(F)c4)C3)C2)c(OC)n1	-
COc1ccc(C(=O)N2C[C@@H](Oc3ccccc3)C[C@H]2C(=O)N2CCOCC2)c(OC)n1	-
COCC(=O)NC[C@@H]1C=C(C)[C@H](Cc2nc3ccccc3n2C)C[C@H]1C(C)C	10µM
COc1cccc(NC(=O)Cn2c(=O)n(-c3ccccc3)c(=O)c3c4c(sc32)CCCC4)c1	-
CC(NC(=O)Cn1c(=O)oc2cc(S(=O)(=O)N3CCCCCC3)ccc21)c1ccccc1 (stereo not drawn)	-
Cc1noc(C)c1-c1cc2c(cc(C)n2C)c(-c2ccccc2)n1	-

Assay outcomes: PubChem, National Center for Advancing Translational Sciences (NCATS)
